From PubChem BioAssay AID651592 (Sanford-Burnham Center for Chemical Genomics, 2012)
Calls of active or inactive are those of the source.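 How the source made its calls: active means NF-kB reporter IC50 at most 10 µM, IL-8 IC50 within fivefold of it with bacterial filtrate but not with TNF-alpha; inactive means the rest.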

What follows are compounds tested against Interleukin-8 (Homo sapiens) (UniProt P10145) (assay: inhibitors of NFkB activation in CF airway cells, SAR follow-up, KKLEB cells, panel, IL8 HTRF, NFkB-GFP (AID 651592;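 further: immortalized cystic fibrosis airway epithelial KKLEB cells with an NF-kB GFP reporter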)). Conditions: PAF/TNFa-induced NFkB-GFP / IL8 HTRF, mean of runs.
Chain of Interleukin-8 (Homo sapiens) (P10145 whole entry, looked up): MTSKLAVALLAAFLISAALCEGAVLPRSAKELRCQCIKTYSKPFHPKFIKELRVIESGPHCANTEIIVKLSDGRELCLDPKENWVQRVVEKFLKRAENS

Structure (SMILES) | outcome
O=C(Nc1ccc(N2CCN(C(=O)c3ccccc3Cl)CC2)cc1)c1cccc(Br)c1 | active
O=C(Nc1ccc(N2CCN(C(=O)c3ccc(F)cc3)CC2)cc1)c1cccnc1 | active
CCOc1ccc(NCc2cc3c(C(C)(C)C)nn(-c4ccc(Cl)cc4)c3[nH]c2=O)cc1 | active
O=C(Nc1ccc(N2CCN(C(=O)c3ccccc3Cl)CC2)cc1)c1cncc(Br)c1 | active
CCOc1ccc(NCc2cc3c(C)nn(-c4ccccc4)c3[nH]c2=O)cc1 | active
O=C(Nc1ccc(N2CCN(C(=O)c3ccccc3)CC2)cc1)c1cncc(Br)c1 | active
O=C(Nc1ccc(N2CCN(C(=O)c3ccccc3F)CC2)cc1)c1ccncc1 | active
O=C(Nc1ccc(N2CCN(C(=O)c3ccc(F)cc3)CC2)cc1)c1ccncc1 | active
O=C(Nc1ccc(N2CCN(C(=O)c3ccccc3F)CC2)cc1)c1ccccn1 | active
O=C(Nc1ccc(N2CCN(C(=O)c3ccccc3Cl)CC2)cc1)c1cccnc1 | active
Cc1ccc(NCc2cc3c(C(C)(C)C)nn(-c4ccccc4)c3[nH]c2=O)cc1 | active
O=C(Nc1ccc(N2CCN(C(=O)c3ccccc3)CC2)cc1)c1cc(Br)cc(Br)c1 | active
O=C(Nc1ccc(N2CCN(C(=O)c3ccccc3F)CC2)cc1)c1ccccc1 | active
O=C(Nc1ccc(N2CCN(C(=O)c3ccccc3F)CC2)cc1)c1cc(Br)cc(Br)c1 | active
O=C(Nc1ccc(N2CCN(C(=O)c3ccccc3)CC2)cc1)c1cccnc1 | active
O=C(Nc1ccc(N2CCN(C(=O)c3ccccc3)CC2)cc1)c1ccncc1 | active
O=C(Nc1ccc(N2CCN(C(=O)c3ccccc3F)CC2)cc1)c1cccc(Br)c1 | active

Structure (SMILES) | outcome
O=C(Nc1ccc(N2CCN(C(=O)c3ccccc3Cl)CC2)cc1)c1ccccc1 | inactive
O=C(Nc1ccc(N2CCN(C(=O)c3ccccc3)CC2)cc1)c1ccccc1 | active
O=C(Nc1ccc(N2CCN(C(=O)c3ccccc3Cl)CC2)cc1)c1ccncc1 | active
CCOc1ccc(NCc2cc3c(-c4ccc(OC)c(OC)c4)nn(-c4ccccc4)c3[nH]c2=O)cc1 | active
O=C(Nc1ccc(N2CCN(C(=O)c3ccccc3F)CC2)cc1)c1cccnc1 | active
Cc1ccc(CNCc2cc3c(C(C)(C)C)nn(-c4ccccc4)c3[nH]c2=O)cc1 | active
O=C(Nc1ccc(N2CCN(C(=O)c3ccc(F)cc3)CC2)cc1)c1ccccn1 | active
O=C(Nc1ccc(N2CCN(C(=O)c3ccccc3)CC2)cc1)c1ccccn1 | active
O=C(Nc1ccc(N2CCN(C(=O)c3ccccc3Cl)CC2)cc1)c1ccccn1 | active
O=C(Nc1ccc(N2CCN(C(=O)c3ccc(F)cc3)CC2)cc1)c1cncc(Br)c1 | active
O=C(Nc1ccc(N2CCN(C(=O)c3ccc(F)cc3)CC2)cc1)c1cc(Br)cc(Br)c1 | active
CCOc1ccc(NCc2cc3c(C(C)(C)C)nn(-c4ccccc4)c3[nH]c2=O)cc1 | active
O=C(Nc1ccc(N2CCN(C(=O)c3ccc(F)cc3)CC2)cc1)c1ccccc1 | active
O=C(Nc1ccc(N2CCN(C(=O)c3ccccc3Cl)CC2)cc1)c1cc(Br)cc(Br)c1 | active
O=C(Nc1ccc(N2CCN(C(=O)c3ccccc3)CC2)cc1)c1cccc(Br)c1 | active
CCOc1ccc(NCc2cc3c(-c4ccc(F)cc4)nn(-c4ccccc4)c3[nH]c2=O)cc1 | active
O=C(Nc1ccc(N2CCN(C(=O)c3ccc(F)cc3)CC2)cc1)c1cccc(Br)c1 | active
